The record followed here is PubChem BioAssay (NCI).

Test systems include NCI-H23 lung; NCI-H226 lung; NCI-H322M lung; HOP-62 NSCLC; NCI-H460 lung; HOP-92 NSCLC; NCI-H522 lung; A549/ATCC NSCLC; 786-0 renal; COLO 205 colon.
Common to all, as to assay: NCI-60 one-dose screen, 48 h (100 = growth as untreated, 0 = no growth, -100 = all killed)
What all share (conditions): 10 µM unless noted

The structures appear in SMILES notation. This is part of a sample that, as a whole, favours compounds with a hit. Of some 83,000 tested, about 20% had one in any assay.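 Assay: single dose, 48 h. Readout: percent growth (0 = no net growth; negative = cell death). Active: <10.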 Values without a mark were called inactive. Activity calls are given as the source filed them.

Turning to `CC1CCC(n2cnc3c(Cl)ncnc32)O1` (stereo not given), the growth in the assay with NCI-H23 lung is 89.5%; in the assay on NCI-H226 lung it was 95.9%; with NCI-H322M lung it was 86.3%; in the assay with HOP-62 NSCLC it was 91.2%; in the assay on NCI-H460 lung, 101%; with HOP-92 NSCLC it was 75.5%. Moreover, the growth is 82.9% in the assay on NCI-H522 lung, 106% with A549/ATCC NSCLC, 98.1% in the assay with 786-0 renal and 104% in the assay with COLO 205 colon.
With `Nc1cc2c(cc1Br)-c1c(C(=O)O)cccc1C2O` (stereo not given), the growth in the assay on NCI-H23 lung is 87.2%; with NCI-H226 lung, 100%; in the assay with NCI-H322M lung, 107%; with HOP-62 NSCLC, 95.9%; with NCI-H460 lung, 99.4%; with HOP-92 NSCLC, 125%. Moreover, the growth in the assay on NCI-H522 lung was 96.5%; in the assay on A549/ATCC NSCLC it was 91.7%; in the assay on 786-0 renal it was 98.8%; in the assay on COLO 205 colon, 96.3%.
Consider `CN(C)C1CCN(C(=O)c2ccc(NC(=O)Nc3ccc(-c4nc(N5CCOCC5)nc(N5CCOCC5)n4)cc3)cc2)CC1`, for which the growth in the assay on NCI-H23 lung was 8.52% [2.5 µM] (active); in the assay on NCI-H226 lung, -18.2% [2.5 µM] (active); with NCI-H322M lung, -30.3% [2.5 µM] (active); in the assay on HOP-62 NSCLC it was -21.5% [2.5 µM] (active); with NCI-H460 lung it was 6.4% [2.5 µM] (active); in the assay with HOP-92 NSCLC, -32% [2.5 µM] (active). For the same molecule, the growth in the assay on NCI-H522 lung was 8.88% [2.5 µM] (active); with A549/ATCC NSCLC, -25.2% [2.5 µM] (active); in the assay on 786-0 renal, -10.7% [2.5 µM] (active); with COLO 205 colon, -31.4% [2.5 µM] (active).
Take `CO[C@@H](C)Cn1c(=O)n(C)c2cnc3ccc(-c4cncc(C(C)(C)O)c4)cc3c21`: the growth in the assay on NCI-H23 lung is -2.1% (active); in the assay with NCI-H226 lung it was -12.7% (active); in the assay on NCI-H322M lung, -15.2% (active); in the assay on HOP-62 NSCLC, -14.5% (active); in the assay with NCI-H460 lung, 5.83% (active); in the assay on HOP-92 NSCLC, -24% (active). Besides, the growth was 3.46% (active) with NCI-H522 lung, -11.7% (active) with A549/ATCC NSCLC, -11.1% (active) with 786-0 renal and -24.6% (active) with COLO 205 colon.
As for `C/C(=C(/c1ccc(Cl)cc1)c1ccc(OCCN2CCCC2)cc1)c1ccccc1`, the growth in the assay on NCI-H23 lung is 71.2%; in the assay on NCI-H226 lung, 83.3%; in the assay on NCI-H322M lung, 82.5%; in the assay on HOP-62 NSCLC, 90%; in the assay on NCI-H460 lung, 41.5%; in the assay on HOP-92 NSCLC, 84.2%. The growth with NCI-H522 lung is 58.9%; with A549/ATCC NSCLC it was 66.7%; in the assay with 786-0 renal, 75.2%; in the assay on COLO 205 colon, 24.3%.
Regarding `COc1ccc(-c2nocc2-c2cc(OC)c(OC)c(OC)c2)cc1`, the growth is 19.2% in the assay on NCI-H23 lung; 58.8% with NCI-H226 lung; 44.6% with NCI-H322M lung; 29.6% with HOP-62 NSCLC; 8.8% (active) in the assay with NCI-H460 lung; 76% in the assay on HOP-92 NSCLC. Further, the growth with NCI-H522 lung is -5.37% (active); with A549/ATCC NSCLC, 25.4%; in the assay on 786-0 renal, 43.9%; in the assay on COLO 205 colon it was -12.4% (active).
For the molecule `O=C(Nc1ccc(N=Nc2ccccc2)cc1)c1cccc2ccccc12`, the growth in the assay with NCI-H23 lung is 81.2%; in the assay with NCI-H226 lung, 78.2%; with NCI-H322M lung it was 77.9%; in the assay on HOP-62 NSCLC it was 60.5%; in the assay on NCI-H460 lung it was 61.1%; in the assay with HOP-92 NSCLC it was 82.5%. In addition, the growth with NCI-H522 lung is 34.9%; in the assay with A549/ATCC NSCLC, 46.1%; with 786-0 renal it was 79.4%; in the assay on COLO 205 colon, 77.1%.
As for `CCc1ccc(/C=C/c2ccc(O)c3ncccc23)[n+](C)c1`, the growth with NCI-H23 lung is 21%; with NCI-H226 lung, 24.2%; in the assay with NCI-H322M lung, 48.7%; with HOP-62 NSCLC, 24.5%; in the assay with NCI-H460 lung, 17.2%; with HOP-92 NSCLC it was 83.6%. Further, the growth with NCI-H522 lung was 1.23% (active); with A549/ATCC NSCLC it was 18.3%; in the assay on 786-0 renal, 89.4%; in the assay with COLO 205 colon it was 70.9%.
On to `C/C=C/C=N/NC(=S)Nc1ccccc1`, for which the growth with NCI-H23 lung was 90.7%; with NCI-H226 lung, 95.8%; with NCI-H322M lung it was 90.6%; with HOP-62 NSCLC, 86%; in the assay with NCI-H460 lung it was 112%; in the assay on HOP-92 NSCLC it was 93%. The growth with NCI-H522 lung was 82.7%; in the assay on A549/ATCC NSCLC it was 79.4%; in the assay on 786-0 renal, 106%; in the assay on COLO 205 colon, 101%.
As to `O=C1CC(c2cccc(F)c2)c2c(n[nH]c2-c2ccc(Cl)cc2)N1` (stereo not given), the growth with NCI-H23 lung is 80.4%; in the assay with NCI-H226 lung, 80.7%; in the assay on NCI-H322M lung, 81.9%; in the assay with HOP-62 NSCLC it was 65.7%; with NCI-H460 lung it was 106%; with HOP-92 NSCLC, 83.6%. The growth in the assay with NCI-H522 lung was 61.5%; in the assay on A549/ATCC NSCLC it was 61.4%; in the assay with 786-0 renal, 89.7%; in the assay with COLO 205 colon it was 104%.
As to `Cc1cc2c3c(cccc3c1)C(=O)c1ccccc1-2`, the growth in the assay with NCI-H23 lung was 81%; in the assay with NCI-H226 lung, 96.6%; with NCI-H322M lung, 82.3%; with HOP-62 NSCLC, 99.3%; with NCI-H460 lung, 102%; with HOP-92 NSCLC it was 108%. Besides, the growth with NCI-H522 lung was 95%; in the assay with A549/ATCC NSCLC, 104%; in the assay with 786-0 renal it was 104%; with COLO 205 colon it was 93.4%.
For the molecule `ClCc1ccc(-c2ccc(Cn3cnc4nc(Cl)nc(Cl)c43)cc2)cc1`, the growth in the assay on NCI-H23 lung is 23.6%; with NCI-H226 lung it was 29.1%; in the assay with NCI-H322M lung, 56.8%; with HOP-62 NSCLC, 8.06% (active); in the assay with NCI-H460 lung, 14.3%; in the assay on HOP-92 NSCLC it was 25.8%. Moreover, the growth was -25.2% (active) in the assay with NCI-H522 lung, -6.5% (active) in the assay on A549/ATCC NSCLC, -14% (active) in the assay with 786-0 renal and -14.1% (active) in the assay with COLO 205 colon.
In the case of `COc1ccc2c(CCc3ccc(Cl)cc3)c3[n+](cc2c1OC)CCc1cc2c(cc1-3)OCO2`, the growth with NCI-H23 lung is 26.1%; with NCI-H226 lung, 71.4%; in the assay with NCI-H322M lung it was 90.4%; in the assay on HOP-62 NSCLC, 75.8%; in the assay with NCI-H460 lung it was 10.6%; in the assay with HOP-92 NSCLC, 25%. Moreover, the growth in the assay on NCI-H522 lung is 13.4%; with A549/ATCC NSCLC, 50.7%; in the assay with 786-0 renal, 73.4%; in the assay on COLO 205 colon, 27.1%.
